Screening data (PubChem BioAssay)
PNC assembly inh: blocks assembly of the perinucleolar compartment; actives 3.1% (n = 140,000); PC3M PTB-GFP, PNC prevalence imaging, 16 h; active compounds read low; activity change (PNC), negative = inhibition, % at 10 µM;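 active = readout at or below -70, meaning at least 70% loss of cells showing the perinucleolar compartment, a nuclear body marking cancer cells; inconclusive = readout between -30 and a set limit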;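 note: plate controls were DMSO wells for no effect and camptothecin positive control wells for full effect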
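Compounds are pinned in duplicate onto adhered PC3M cells stably expressing GFP-tagged PTB and incubated 16 h at 37 C. Cells are then fixed, nuclei stained with Hoechst, and PNC-positive cells counted.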
ALOX15B inhib: inhibitors of human 15-lipoxygenase 2 (ALOX15B); purified 15hLO-2, xylenol orange hydroperoxide absorbance; O15296; Potency, µM (top dose mostly 57.1 µM), inactives show at the highest dose activity change, negative = inhibition, hits mostly inhibitors; actives 0.56% (n = 110,000); note: potency is the fitted concentration of half-maximal effect; nearly all actives have a fitted effect of over 60% in size
Target sequence (O15296 whole entry, looked up): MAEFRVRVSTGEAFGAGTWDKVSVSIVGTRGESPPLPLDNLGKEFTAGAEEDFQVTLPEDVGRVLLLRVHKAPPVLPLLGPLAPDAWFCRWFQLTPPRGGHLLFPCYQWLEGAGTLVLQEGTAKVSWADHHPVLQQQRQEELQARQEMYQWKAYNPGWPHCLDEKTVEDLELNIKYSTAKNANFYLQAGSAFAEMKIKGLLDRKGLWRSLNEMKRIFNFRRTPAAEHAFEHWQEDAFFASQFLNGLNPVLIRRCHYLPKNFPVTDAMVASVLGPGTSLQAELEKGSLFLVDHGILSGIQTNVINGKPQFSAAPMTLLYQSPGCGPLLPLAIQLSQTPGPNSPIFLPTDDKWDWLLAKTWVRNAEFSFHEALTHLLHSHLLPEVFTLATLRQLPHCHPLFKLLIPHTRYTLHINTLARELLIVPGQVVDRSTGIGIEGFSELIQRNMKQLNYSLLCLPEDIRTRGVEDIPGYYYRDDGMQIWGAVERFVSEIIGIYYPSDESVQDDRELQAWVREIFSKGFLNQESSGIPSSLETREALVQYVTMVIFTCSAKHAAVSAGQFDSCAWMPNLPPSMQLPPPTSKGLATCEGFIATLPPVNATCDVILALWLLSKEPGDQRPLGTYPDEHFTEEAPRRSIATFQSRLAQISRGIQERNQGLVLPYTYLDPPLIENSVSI
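Purified human 15hLO-2 (50 nM final) preincubated with compounds 15 min at room temperature in 25 mM Hepes pH 7.5, 0.01% Triton X-100, then 45 uM arachidonic acid added for 90 min; hydroperoxide detected via ferrous/xylenol orange, 573/405 nm absorbance ratio.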
IMPase inh: IMPase inhibition in cells; inhibition (IP1 accumulation), % at 46.1 µM; P97697; 120,000 tested, under 10 active; AID 901; CHO-M1 cells, IP1 accumulation, HTRF TR-FRET ratio; active = well fitted curve in the direction sought with a large enough effect in the signal ratio, not every such curve was filed as active; inconclusive = small, poorly fitted or top-dose-only effect, or a change in a side signal; inactive = no such curve, though single readings can be large or run the other way; the % refers to the signal ratio;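 note: cells stimulated with carbachol in lithium chloride buffer; plate controls were DMSO basal wells for no effect and reference inhibitor wells for full effect; higher means more IMPase inhibition seen as more IP1 and lower FRET ratio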
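Measured: the HTRF emission ratio (665/620 nm) plus the 620 nm donor channel, each fitted to the Hill equation to give AC50. Cells were CHO-M1 given compounds up to 46 uM and a 30 min carbachol stimulation at 37C.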
HPGD block: HPGD (human) dehydrogenase inhibition; P15428; purified HPGD, NADH fluorescence kinetic, PGE2 substrate; Potency, µM, for the others: at the highest dose activity change, negative = inhibition, usual class: inhibitors; actives 4.3% (n = 150,000); AID 894; active = well fitted inhibition curve with a large enough effect, not every such curve was filed as active; inconclusive = small, poorly fitted or top-dose-only effect, or another doubt; inactive = no such curve, though single readings can be large or run the other way; note: potency is the fitted concentration of half-maximal effect
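NADH formation kinetics: reaction with 30 uM PGE2 and 1 mM NAD+ (final), 20 nM enzyme, Tris-HCl pH 8 with Tween 20, after 15 min compound preincubation at room temperature. Fluorescence change, last versus first of five reads.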
12-hLO inh: blocks human 12-lipoxygenase activity. P18054. purified 12-hLO, xylenol orange hydroperoxide absorbance. Potency, µM (doses to about 57.1 µM), without a hit: top-dose activity change, negative = inhibition, hits mostly inhibitors. actives 0.12% (n = 150,000). AID 1452; note: potency is the fitted concentration of half-maximal effect; nearly all actives have a fitted effect of over 55% in size
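Purified human 12hLO (150 nM final) was preincubated with compounds for 15 min at room temperature in 25 mM Hepes pH 7.0, 0.01% Triton X-100, then reacted with 40 uM arachidonic acid for 30 min. Hydroperoxide was detected with ferrous iron/xylenol orange.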
IMPase Li inh: cell-permeable IMPase inhibitors with lithium potentiation; CHO-M1 cells, IP1 TR-FRET (IP-One), carbachol + lithium; Potency, µM (doses to about 59.4 µM), for inactives: top-dose activity, negative = IMPase inhibition, actives largely listed as inhibitors; actives 0.35% (n = 210,000); AID 1457;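 note: IP1 builds up when IMPase is blocked and the TR-FRET signal falls; potency is the fitted concentration of half-maximal effect; plate controls were basal vehicle for no effect and high inhibitor control for full effect; nearly all actives have a fitted effect of over 50% in size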
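Concentration–response in CHO-M1 cells, lithium-potentiated; 30 min at 37C. IP1 detected by competitive TR-FRET after 10 min lysis at RT. Hill-fitted AC50.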
The depositor's hits bear a star; u = inconclusive; x = not tested or not shown; [ ] = remark or other dose. An excerpt weighted towards active compounds, which were near 5.4% of everything screened. Unless noted, calls come from the whole dose curve; as a rule, active = well fitted curve in the direction sought with a large enough effect; inconclusive = small, poorly fitted or top-dose-only effect, or another doubt; inactive = no such curve, though single readings can be large; an effect the other way counts as inactive or inconclusive. Unless noted, % is set by controls: 0 for no effect and ±100 for the full control effect.

SMILES	PNC assembly inh	ALOX15B inhib	IMPase inh	HPGD block	12-hLO inh	IMPase Li inh
Cc1ccc(S(=O)(=O)N2CCC(C)CC2)cc1[N+](=O)[O-]	x	x	x	x	x	14%
Cc1c(C(=O)N2CCCCCC2)oc2ccccc12	26	-6%	0	16µM*	0%	18%[38.3 µM]
O=C(N/N=C/c1ccc(-c2ccccc2Cl)o1)c1ccccc1	x	x	x	x	x	-4%
O=C(CCn1cccc1)NCc1ccc2c(c1)OCO2	5	-2%	0	20µM*	-4%	-2%[38.3 µM]
Cc1ccc(S(=O)(=O)N/N=C\c2ccc([N+](=O)[O-])o2)cc1	-112*	-13%	0	-19%	-2%	2%
O=C1NC(=Nc2ccccc2)S/C1=C\C=C\c1ccco1	u	x	x	28µM*	u	-3%
COC(=O)c1ccc(CCc2cc(O)ccc2O)cc1	x	12%[11.4 µM]	x	0.4µM*	3.5µM*	-3%
Cc1ccn2c(C(=O)CSc3ccccc3)c(C)nc2c1	x	x	x	x	x	13%
Cc1c(/C(O)=C2\C(=O)C(=O)N(CCCN(C)C)C2c2ccccc2)cnn1-c1ccccc1 (centres undefined)	5	0%	-3	20µM*	-15%	12%[38.3 µM]
CCOC(=O)c1ccc(NC(=O)CC2Nc3ccccc3NC2=O)cc1 (centres undefined)	x	x	2	x	x	x
COc1ccc2nc(NC(=O)CSc3nc(C)cc(=O)[nH]3)sc2c1	-7	-17%	5	28µM*	-27%	32%[38.3 µM]
CC/C=C\C/C=C\C/C=C\C/C=C\C/C=C\C/C=C\CCC(=O)NCCCC(=O)O	x	x	x	-8%	0%	6%
CCOC(=O)CC1C(=O)NCCN1C(=S)Nc1ccccc1 (centres undefined)	-91*	x	x	-17%	0%	-2%
CC(C)OC(=O)CN1C(=O)S/C(=C/c2ccc(N3CCCCC3)o2)C1=O	-4	13µM*	3	-13%	-8%	34%[38.3 µM]
O=c1cc(O)c(-c2ccccc2Cl)c(Cl)[nH]1	u	2%	-1	-6%	-2%	23%[38.3 µM]
Cc1onc(-c2ccccc2)c1C(=O)Nc1nnc(N2CCCCCC2)s1	-108*	-9%	-4	-17%	6%	12%[38.3 µM]
CC(C)(C)OC(=O)[C@H](C1N[C@@H](C(=O)O)C(C)(C)S1)N1C(=O)c2ccccc2C1=O (some centres undefined)	x	x	x	-1%	x	-9%
NNC(=O)c1ccc(COc2ccccc2)cc1	-8	x	3	-19%	5%	-1%
CCN(CC)S(=O)(=O)c1cccc(-c2n[nH]c(=S)n2/N=C/c2ccc(OC(F)F)cc2)c1	72	x	7	3.2µM*	-16%	-1%
COc1ccc(CSc2nc(C)cc(=O)[nH]2)cc1Br	-22	-6%	6	16µM*	-4%	28%[38.3 µM]
O=C(NC1CC1)c1nc2c(nnn2Cc2ccccc2Cl)c(=O)[nH]1	u	x	-1	16µM*	3%	4%
O=C(NCc1ccco1)c1sc2cc(F)ccc2c1Cl	-13	x	4[0.0738 µM]	25µM*	-5%	6%
COC(=O)NC1CSCC1OC(=O)CN1C(=O)c2ccccc2C1=O (centres undefined)	-85*	7%	-2	-6%	5%	20%[38.3 µM]
COCCCNC(=O)Cc1coc2ccc3ccccc3c12	x	x	x	x	x	3%
COc1ccc(C(=O)NC(=S)Nc2ccc(N3CCCC3)cc2)cc1	x	x	x	x	x	9%
SMILES	PNC assembly inh	ALOX15B inhib	IMPase inh	HPGD block	12-hLO inh	IMPase Li inh
c1coc(-c2ncc[nH]2)c1	-97*	8%	1	-11%	-2%	-7%[38.3 µM]
Cc1ccc(SCC2(O)CCN(S(=O)(=O)c3ccc(Cl)cc3)CC2)cc1	-100*	x	-9	-9%	-21%	13%
C=C(C)CN(CC#N)CC(=C)C	x	-5%[11.4 µM]	x	0%	1%[11.4 µM]	3%
N=c1ccn2c(n1)O[C@H]1[C@@H](O)[C@@H](CO)O[C@H]12	x	x	x	5%	x	12%
c1coc(-c2nnc3sc(C4CCCCC4)nn23)c1	-3	2%	7	25µM*	-9%	22%[38.3 µM]
COc1ccc(NS(=O)(=O)c2ccc(N3CCCC3)c(NC(=S)Nc3cccc(S(=O)(=O)N(C)C)c3)c2)cc1	u	x	x	3.2µM*	-13%	8%
CCOC(=O)/C(=N/Nc1ccccc1)Sc1nnc(CCc2ccccc2)n1-c1ccccc1	-134*	x	x	-22%	-16%	25%
Cc1nc2ccccn2c1C(=O)N/N=C/c1ccccc1[N+](=O)[O-]	2	-8%	1	-7%	-3%	0%[38.3 µM]
Cc1c(Cl)cccc1NC(=S)NCCC(C)C	u	u	6	-26%	-13%	-5%
COc1ccccc1/C=C/C=N/n1c(C)nnc1C	x	x	x	x	x	8%
COc1ccc(-c2[nH]c(-c3ccc(Cl)cc3)nc2SCC(=O)Nc2nccs2)cc1	2	x	x	-27%	1%	14%
Cc1cc2oc(=O)cc(-c3ccccc3)c2c(C)c1-c1cccc(N)c1	x	-19%[0.0915 µM]	x	-13%	1%[0.00818 µM]	12%
CC(=O)N1CCN(c2ccc(NC(=O)c3ccccc3Br)cc2Cl)CC1	u	x	-12	16µM*	1%	0%
COC(=O)CNC(=O)C1(CC(C)C)C=CCN1C(=O)c1ccccc1 (centres undefined)	x	-8%	x	-1%	-7%	-8%
Cc1cccc(N2CSC3=C(C#N)C(c4ccc(C)o4)CC(=O)N3C2)c1 (centres undefined)	u	u	-8	8.9µM*	-26%	-14%[38.3 µM]
CCn1c(=S)sc2c(=O)n(-c3ccccc3)c(=S)[nH]c21	x	x	x	x	x	6%
CCc1ccc(NC(=O)C2CCC(CNS(=O)(=O)c3cccs3)CC2)cc1 (centres undefined)	x	x	6	x	x	x
COc1ccc(CCNCC(O)Cn2c3ccccc3c3ccccc32)cc1OC (centres undefined)	x	x	x	x	x	7%
O=[N+]([O-])c1cc(S(=O)(=O)Nc2cccc(C(F)(F)F)c2)ccc1-n1nnc2ccccc21	3	-26%	3	32µM*	-11%	41%[38.3 µM]
CCN(CC)S(=O)(=O)c1ccc(O)c(NC(=O)c2ccc(N3CCOCC3)c([N+](=O)[O-])c2)c1	28	x	x	32µM*	0%	-2%
CCOC(=O)C1CCCN(c2c(N3CCc4ccccc4C3)c(=O)c2=O)C1 (centres undefined)	-24	-5%	-3	28µM*	-3%	4%[38.3 µM]
